Where “and” joins values, the source holds several entries; their conditions need not be identical. Equal values may be shown once. Records with an inconclusive call do not appear. Where a structure was tested more than once in an assay, its records may differ in their call. Calls of active or inactive are those of the source. Unless noted, the call rests on the fitted dose curve; in most records, active means well fitted curve in the direction sought with a large enough effect in the repeat runs; inconclusive means weak or mixed curves; inactive means no such curve, though single readings can be large; an effect the other way counts as inactive or inconclusive.
Key:
[1] = qHTS assay to identify small molecule agonists of H2AX - cell viability counter screen (AID 1224847; calls by dose curve;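 further: wild-type CHO-K1 cells; top concentration of the series differs between compounds; nearly all actives have a fitted effect of over 30% in size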)
Procedure, shortened: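 CHO-K1 wt, 1000 cells/well, o/n 37C; cpds 15 conc, 3 h 37C, 0.76% DMSO; CellTiter-Glo, 30 min RT, luminescence.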

[2] = qHTS RealTime-Glo MT Cell Viability Assay in HepG2 cells - 24 hour (AID 1224867); further: nearly all actives have a fitted effect of over 50% in size
Procedure, shortened: (§1)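 HepG2 cells were seeded at 600 cells/well together with NanoLuc luciferase and a cell-permeant prosubstrate, preincubated 5 h at 37 C/5% CO2, then pin-dosed with compounds in DMSO. Nonlytic luminescence from viable cells was read at each time point.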

[3] = qHTS RealTime-Glo MT Cell Viability Assay in HEK293 cells - 32 hour (AID 1224868); further: top concentration of the series differs between compounds; nearly all actives have a fitted effect of over 50% in size
Procedure, shortened: (§2)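 HEK293 cells were seeded at 600 cells/well together with NanoLuc luciferase and cell-permeant prosubstrate, preincubated 5 h at 37 C/5% CO2, then given compound in DMSO by pintool. Luminescence from viable-cell prosubstrate reduction was read repeatedly over 40 h.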

[4] = A CellTox Green Cytotoxicity Assay to monitor cytotoxicity in HEK293 cells - 0 hour (AID 1224869); further: nearly all actives have a fitted effect of over 50% in size; further: potency means the concentration at half of the fitted maximal effect
Procedure, shortened: (§3)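 Tox21 screen in HEK293: membrane-impermeant cyanine dye fluoresces on binding dead-cell DNA; compound pinned 5 h post-seeding, plates held at 37 C, signal read repeatedly through 40 h.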

[5] = qHTS RealTime-Glo MT Cell Viability Assay in HepG2 cells - 40 hour (AID 1224870); further: nearly all actives have a fitted effect of over 50% in size
Procedure, shortened: (§4)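 HepG2 cells mixed with RealTime-Glo MT reagents (NanoLuc plus cell-permeant prosubstrate) were seeded at 600 cells/well, incubated 5 h at 37 C/5% CO2, then pinned with compounds in DMSO; nonlytic luminescence tracked viability during 40 h treatment.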

[6] = A CellTox Green Cytotoxicity Assay to monitor cytotoxicity in HEK293 cells - 40 hour (AID 1224871); further: nearly all actives have a fitted effect of over 45% in size; further: potency means the concentration at half of the fitted maximal effect
Procedure, shortened: as §3

[7] = qHTS RealTime-Glo MT Cell Viability Assay in HEK293 cells - 16 hour (AID 1224872)
Procedure, shortened: as §2

[8] = qHTS RealTime-Glo MT Cell Viability Assay in HepG2 cells - 8 hour (AID 1224873); further: nearly all actives have a fitted effect of over 55% in size
Procedure, shortened: as §4

[9] = qHTS RealTime-Glo MT Cell Viability Assay in HEK293 cells - 40 hour (AID 1224874); details: RealTime-Glo luminescence; max response: stronger effect = lower value; further: nearly all actives have a fitted effect of over 50% in size
Procedure, shortened: (§5)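 HEK293 + NanoLuc + prosubstrate, 600 cells/well; 5 h, 37 C/5% CO2; compound 23 nL in DMSO by pintool; 37 C; luminescence read at 0, 8, 16, 24, 32 and 40 h time points.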

[10] = A CellTox Green Cytotoxicity Assay to monitor cytotoxicity in HEK293 cells - 24 hour (AID 1224875); further: nearly all actives have a fitted effect of over 45% in size
Procedure, shortened: as §3

[11] = A CellTox Green Cytotoxicity Assay to monitor cytotoxicity in HepG2 cells - 16 hour (AID 1224876); further: nearly all actives have a fitted effect of over 45% in size; further: potency means the concentration at half of the fitted maximal effect
Procedure, shortened: (§6)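 Measurements at 0, 8, 16, 24, 32 and 40 h of treatment captured CellTox Green fluorescence in HepG2 cells that had been co-plated with reagent and preincubated 5 h at 37 C/5% CO2.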

[12] = qHTS RealTime-Glo MT Cell Viability Assay in HepG2 cells - 32 hour (AID 1224877); further: nearly all actives have a fitted effect of over 55% in size
Procedure, shortened: as §1

[13] = A CellTox Green Cytotoxicity Assay to monitor cytotoxicity in HepG2 cells - 24 hour (AID 1224878); further: nearly all actives have a fitted effect of over 45% in size; further: potency means the concentration at half of the fitted maximal effect
Procedure, shortened: as §6

[14] = A CellTox Green Cytotoxicity Assay to monitor cytotoxicity in HepG2 cells - 40 hour (AID 1224879); further: nearly all actives have a fitted effect of over 40% in size; further: potency means the concentration at half of the fitted maximal effect
Procedure, shortened: as §6

[15] = qHTS RealTime-Glo MT Cell Viability Assay in HEK293 cells - 0 hour (AID 1224880)
Procedure, shortened: as §5

[16] = A CellTox Green Cytotoxicity Assay to monitor cytotoxicity in HEK293 cells - 32 hour (AID 1224881); further: nearly all actives have a fitted effect of over 40% in size; further: potency means the concentration at half of the fitted maximal effect
Procedure, shortened: as §3

[17] = A CellTox Green Cytotoxicity Assay to monitor cytotoxicity in HepG2 cells - 0 hour (AID 1224882); further: nearly all actives have a fitted effect of over 35% in size; further: potency means the concentration at half of the fitted maximal effect
Procedure, shortened: as §6

[18] = A CellTox Green Cytotoxicity Assay to monitor cytotoxicity in HepG2 cells - 32 hour (AID 1224883); further: nearly all actives have a fitted effect of over 50% in size; further: potency means the concentration at half of the fitted maximal effect
Procedure, shortened: as §6

[19] = qHTS assay to identify small molecule antagonists of the estrogen related receptor (ERR) signaling pathway from Tox21 library (AID 1224848); further: nearly all actives have a fitted effect of over 50% in size
Procedure, shortened: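 Tox21 10K compounds in DMSO tested for ERR pathway antagonism in NTP's ERR cell line; 18 h, 37 C exposure; ONE-Glo luminescence.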

[20] = qHTS assay to identify small molecule agonists of the estrogen related receptor (ERR) signaling pathway from Tox21 library (AID 1224849; calls by dose curve; further: nearly all actives have a fitted effect of over 15% in size); details: ERR reporter cell line, ONE-Glo luciferase, 18 h
Procedure, shortened: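 Tox21 compounds tested for ERR agonism in an NTP reporter cell line: 18 h treatment at 37 C, then ONE-Glo luminescence.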
On the % scale 0 is the no-effect control and ±100 the full control effect.

ClCc1cccnc1
inactive: Potency [1] | outcome [2] | Potency [3] | Potency [4] | outcome [5] | Potency [6] | outcome [7] | outcome [8] | max response [9] 2.33% and -1.14% | Potency [10] | Potency [11] | outcome [12] | Potency [13] | Potency [14] | outcome [15] | Potency [16] | Potency [17] | Potency [18]

CCOP(=S)(OCC)SCCSCC
inactive: Potency [1] | outcome [2] | Potency [3] | Potency [4] | outcome [5] | Potency [6] | outcome [7] | outcome [8] | max response [9] 5.05% and 1.7% | Potency [10] | Potency [11] | outcome [12] | Potency [13] | Potency [14] | outcome [15] | Potency [16] | Potency [17] | Potency [18]

CN1C(=O)CN=C(c2ccccc2)c2cc(Cl)ccc21
inactive: Potency [19] | activity change, positive = activation ([20]; at 42.5 µM (top of the series)) 8.92% | activity change, positive = activation ([20]; at 92.4 µM (top of the series)) -13.2% | outcome [2] | Potency [3] | Potency [4] | outcome [5] | Potency [6] | outcome [7] | outcome [8] | max response [9] -22% | Potency [10] | Potency [11] | outcome [12] | Potency [13] | Potency [14] | outcome [15] | Potency [16] | Potency [17] | Potency [18]

CCCCCOC(=O)c1ccccc1C(=O)OCCCCC
inactive: Potency [1] | outcome [2] | Potency [3] | Potency [4] | outcome [5] | Potency [6] | outcome [7] | outcome [8] | max response [9] -11.1% and -2.4% | Potency [10] | Potency [11] | outcome [12] | Potency [13] | Potency [14] | outcome [15] | Potency [16] | Potency [17] | Potency [18]

c1ccc2c(c1)Oc1ccccc1O2
inactive: Potency [1] | outcome [2] | Potency [3] | Potency [4] | outcome [5] | Potency [6] | outcome [7] | outcome [8] | max response [9] 4.43% and 0.097% | Potency [10] | Potency [11] | outcome [12] | Potency [13] | outcome [15] | Potency [16] | Potency [17] | Potency [18]
30.5 µM (active) and inactive: Potency [14]

c1ccc(OP(Oc2ccccc2)Oc2ccccc2)cc1
inactive: Potency [1] | outcome [2] | Potency [3] | Potency [4] | outcome [5] | Potency [6] | outcome [7] | outcome [8] | max response [9] 4.65% and 9.76% | Potency [10] | Potency [11] | outcome [12] | Potency [13] | Potency [14] | outcome [15] | Potency [16] | Potency [17] | Potency [18]

CCCN(CCC)c1c([N+](=O)[O-])cc(C(F)(F)F)cc1[N+](=O)[O-]
1.55 µM (active) and inactive: Potency [4] | Potency [16]
inactive: Potency [1] | outcome [2] | Potency [3] | outcome [5] | Potency [6] | outcome [7] | outcome [8] | max response [9] -12.8% and 1.59% | Potency [11] | outcome [12] | Potency [13] | Potency [14] | outcome [15] | Potency [17]

CCCCCCCCCCCC#N
inactive and 50.7 µM (active): Potency [14]
inactive and 40.3 µM (active): Potency [6] | Potency [16]
inactive and 45.2 µM (active): Potency [4] | Potency [11] | Potency [13] | Potency [17] | Potency [18]
inactive: Potency [1] | outcome [2] | Potency [3] | outcome [5] | outcome [7] | outcome [8] | max response [9] -12% and 12.1% | outcome [12] | outcome [15]

CC1OC(C)OC(C)O1 (stereo unspecified)
inactive: Potency [19] | activity change, positive = activation ([20]; at 42.5 µM (top of the series)) 4.56% | activity change, positive = activation ([20]; at 92.4 µM (top of the series)) 4.37% | outcome [2] | Potency [3] | Potency [4] | outcome [5] | Potency [6] | outcome [7] | outcome [8] | max response [9] 8.31% and 5.6% | Potency [10] | Potency [11] | outcome [12] | Potency [13] | Potency [14] | outcome [15] | Potency [16] | Potency [17]

CCCCCCCCCl
inactive: Potency [1] | outcome [2] | Potency [3] | Potency [4] | outcome [5] | Potency [6] | outcome [7] | outcome [8] | max response [9] 2.47% and 5.32% | Potency [10] | Potency [11] | outcome [12] | Potency [13] | Potency [14] | outcome [15] | Potency [16] | Potency [17] | Potency [18]

O=NN1CCCC1
57.5 µM (active) and inactive: Potency [14]
inactive: Potency [1] | outcome [2] | Potency [3] | Potency [4] | outcome [5] | Potency [6] | outcome [7] | outcome [8] | max response [9] -15.8% and -5.95% | Potency [10] | outcome [12] | outcome [15] | Potency [16] | Potency [17]

Clc1ccccc1Cl
inactive and 54.9 µM (active): Potency [14]
inactive: Potency [1] | outcome [2] | Potency [3] | Potency [4] | outcome [5] | Potency [6] | outcome [7] | outcome [8] | max response [9] 2.45% and -10.4% | Potency [10] | Potency [11] | outcome [12] | Potency [13] | outcome [15] | Potency [16] | Potency [17] | Potency [18]

CCOP(OCC)OCC
inactive: Potency [1] | outcome [2] | Potency [3] | Potency [4] | outcome [5] | Potency [6] | outcome [7] | outcome [8] | max response [9] 7.3% and 7.34% | Potency [10] | Potency [11] | outcome [12] | Potency [13] | Potency [14] | outcome [15] | Potency [16] | Potency [17] | Potency [18]

Source: PubChem BioAssay (Tox21)
